Rpn11 block = Rpn11 (PSMD14) deubiquitinase inhibitors, primary screen, biochemical, fluorescence polarization, uHTS; 26S proteasome non-ATPase regulatory subunit 14 (Homo sapiens), O00487; human 26S proteasome, Ub4-pepOG fluorescence polarization; 20S core pre-blocked with epoxomicin; inhibition, % at 20 µM; 0.59% of 360,000 active;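 active = inhibition at 20 µM, scaled to each plate's controls, above about 33%, limit read from the data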
Target sequence (O00487 whole entry, looked up): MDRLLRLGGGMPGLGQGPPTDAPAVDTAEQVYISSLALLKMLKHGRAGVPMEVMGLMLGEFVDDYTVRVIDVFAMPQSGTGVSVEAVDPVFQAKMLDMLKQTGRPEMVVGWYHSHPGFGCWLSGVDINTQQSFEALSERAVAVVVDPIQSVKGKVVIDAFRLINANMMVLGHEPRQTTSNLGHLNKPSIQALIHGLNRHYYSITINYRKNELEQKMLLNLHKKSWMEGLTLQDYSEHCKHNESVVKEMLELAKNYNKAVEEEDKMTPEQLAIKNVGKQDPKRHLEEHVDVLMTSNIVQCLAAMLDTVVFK
EBNA-1 inh = EBNA-1 DNA-binding inhibitors, primary screen, biochemical, fluorescence polarization | inhibition, % at 14.8 µM | 0.34% of 300,000 active | AID 1950, 2009; in the data active = inhibition above about 28%
dFosB act = activators of delta FosB homodimer, primary screen, biochemical, fluorescence polarization, TAMRA-CDK5 oligo, single point; purified delta FosB; percent of positive-control signal above neutral wells; activation, % at 25 µM; Protein FosB (Mus musculus), P13346; 0.99% of 340,000 active; AID 493131, 2011;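 active = mean activation above about 17%, with every replicate also reaching it, limit read from the data, passing the limit was not always enough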
NR3A LBD binder = binders of NR3A ligand-binding domain, primary screen, biophysical, differential scanning fluorimetry, uHTS; 2.5% of 340,000 active; NR3A LBD differential scanning fluorimetry, Tm shift; 0% = protein alone, 100% = glycine-bound protein; Glutamate receptor ionotropic, NMDA 3A (GRIN3A) ligand-binding domain; Tm shift relative to glycine control, % at 25 µM;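 active = melting temperature shift of at least 10% of the positive control shift, at one fixed dose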
ZTA DNA inh = ZTA (EBV) inhibition in EBNA-1 counter-screen; ZTA-DNA binding, fluorescence polarization; inhibition, % at 11 µM; 0.15% of 320,000 active; in the data active = inhibition above about 33%
Target sequence (P03206 whole entry, looked up): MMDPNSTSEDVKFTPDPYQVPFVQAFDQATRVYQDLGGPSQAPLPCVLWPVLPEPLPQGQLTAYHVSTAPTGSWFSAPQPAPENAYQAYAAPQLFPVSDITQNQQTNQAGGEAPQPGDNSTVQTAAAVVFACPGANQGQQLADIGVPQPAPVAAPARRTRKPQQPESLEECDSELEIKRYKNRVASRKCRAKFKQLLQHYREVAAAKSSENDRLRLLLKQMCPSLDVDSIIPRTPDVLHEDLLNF
TPT1 inh = Candida albicans TPT1 enzyme inhibitors, primary screen, biochemical, fluorescence polarization | tRNA 2'-phosphotransferase TPT1 (Candida albicans SC5314) | recombinant caTPT1, FP RNA substrate dephosphorylation | inhibition, % at 5 µM | 0.81% of 300,000 active | AID 1962, 2009;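 active = inhibition above the mean of all tested compounds plus 3 SD, set per screening campaign, cut at about 24% in these data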;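 also: plate controls were DMSO alone for no effect and ferristatin control at 100 nM for full effect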
caTPT1 confirm = Candida albicans TPT1 inhibitors, confirmation, biochemical, fluorescence polarization, triplicate; shares compounds with TPT1 inh; recombinant caTPT1, RNase T1 coupled; inhibition, % at 5 µM; 74% of 2,400 active; AID 2149, 2009;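 active = inhibition above the primary screen limit, the mean inhibition of all tested compounds plus 3 SD, cut at about 25% in these data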
RNase T1 inh = RNase T1 inhibitors, counter-screen for TPT1 inhibitor project, biochemical, fluorescence polarization | shares compounds with TPT1 inh | RNase T1 cleavage, 1536-well | inhibition, % at 5 µM | 83% of 2,400 active | AID 2153, 2009;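 active = inhibition above the solvent-only control well mean plus 3 SD, limit set per screening run, cut at about 23% in these data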;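 also: plate controls were DMSO wells with enzyme for no effect and wells without RNase T1 for full effect; inhibitors block cleavage so intact labeled substrate keeps polarization high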
Numbers without * were called inactive; . = not tested or not shown. This is a sample that favours compounds with a hit; in the whole collection about 4.5% have one here.

SMILES | Rpn11 block | EBNA-1 inh | dFosB act | NR3A LBD binder | ZTA DNA inh | TPT1 inh | caTPT1 confirm | RNase T1 inh
CC(=O)c1ccc(S(=O)(=O)N2CCNC(=O)C2)cc1 | 2 | . | -6 | 0 | . | . | . | .
C/C(=N\NC(=O)c1ccc(Cl)cc1)c1cccs1 | -14 | . | -5 | -1 | . | . | . | .
Cc1ccc(Cl)c(OC(=O)C2CSC3(C)CCC(=O)N23)c1 (stereo unspecified) | 5 | 3 | -4 | 3 | 2 | -2 | . | .
CN1CCc2c(sc3c2C(=O)NC(c2ccccc2)N3)C1 (stereo unspecified) | 17 | 9 | -5 | 0 | 16 | 27* | 31* | 45*
Cc1cccc(C)c1C(O)c1ncc(-c2ccccc2F)[nH]1 (stereo unspecified) | 0 | . | . | . | . | . | . | .
N#CC1=C(N)n2c(s/c(=C\c3cccs3)c2=O)=C(C#N)C1c1cccs1 (stereo unspecified) | . | 0 | -10 | 0 | 5 | 54* | 42* | 54*
COc1ccc(CN(C)CC(=O)NC(C)c2ccccc2)c(OC)c1 (stereo unspecified) | -6 | -6 | -12 | -3 | 9 | 99* | 8 | 10
CC1CN(C(=O)CCC(=O)NCCCN2C(C)CCCC2C)c2ccccc2O1 (stereo unspecified) | -5 | -4 | -3 | -2 | 4 | -4 | . | .
CCOc1cc(NC(=S)NC)c(OCC)cc1NC(=O)c1cccs1 | -7 | -10 | 3 | 2 | -5 | -7 | . | .
CCOc1ccc(C(C(=O)NC2CCCC2)N(C(=O)c2snc(C(N)=O)c2N)c2cccc(O)c2)cc1 (stereo unspecified) | -1 | -16 | -11 | -6 | -5 | -1 | . | .
CN1/C(=C/C2CC(=O)N(c3ccc([N+](=O)[O-])cc3)C2=O)C(C)(C)c2ccccc21 (stereo unspecified) | 14 | 11 | 4 | -4 | 9 | 25* | 14 | 20
O=C(CSc1nc(N2CCOCC2)nc(N2CCOCC2)n1)Nc1ccc([N+](=O)[O-])cc1 | 2 | -1 | -4 | 0 | 15 | 2 | . | .
CCOC(=O)c1sc2nc(C)nc(SCC(=O)NC(C)CCc3ccccc3)c2c1C (stereo unspecified) | 32 | 1 | -4 | -1 | 9 | 25* | 41* | 51*
O=c1c2ccccc2c(/C=N/NS(=O)(=O)c2ccccc2)c(O)n1-c1ccccn1 | . | 6 | -8 | 0 | 7 | 106* | 62* | 78*
CN(C)c1ccc(/C=c2\sc3n(c2=O)CCCN=3)cc1 | . | -2 | -4 | 1 | 2 | 103* | 42* | 59*
CN(C)CCCn1c(N)c(C#N)c2nc3ccccc3nc21 | . | 5 | 6 | -4 | 8 | 26* | 30* | 43*
Cc1ccc(C2C3CSCC=C3C(C#N)=C(N)C2(C#N)C#N)cc1 (stereo unspecified) | 28 | 12 | -3 | -1 | 9 | 27* | 19 | 29*
CNc1ccc(Br)cc(C(=O)/C=C/c2cc(OC)ccc2OC)c1=O | 0 | 1 | -7 | -3 | 3 | 66* | 63* | 76*
CCN(C1CCS(=O)(=O)C1)S(=O)(=O)c1ccc(OC)c(OC)c1 (stereo unspecified) | 2 | -5 | -2 | 0 | 7 | 3 | . | .
Cc1sc(NC(=O)c2sc3nc4c(C)cccc4cc3c2N)c(C#N)c1C | 32 | 17 | -13 | 19* | -2 | 25* | 30* | 43*
CC(C)(C)c1ccc(/C=C2\Oc3cc(O)ccc3C2=O)cc1 | 30 | 7 | -6 | 17* | 0 | 30* | 67* | 72*
Cc1ccc(S(=O)(=O)Nc2cccc(C(=O)NCc3ccccn3)c2)cc1F | -9 | -3 | -2 | 2 | 10 | 1 | . | .
O=C(Cn1cc(C(F)(F)F)ccc1=O)NCc1ccc(F)cc1 | 1 | -2 | 0 | -1 | 10 | -3 | . | .
N#Cc1c(NC(=O)CCN2C(=O)c3ccccc3C2=O)oc(-c2ccccc2)c1-c1ccccc1 | 8 | 13 | 2 | -2 | -3 | -4 | . | .
Clc1ccc(C=Cc2ccccn2)cc1 | -1 | . | -13 | 3 | . | . | . | .
SMILES | Rpn11 block | EBNA-1 inh | dFosB act | NR3A LBD binder | ZTA DNA inh | TPT1 inh | caTPT1 confirm | RNase T1 inh
CN(C)/C=C/C(=O)c1ccc(N2CCN(c3ncc(C(F)(F)F)cc3Cl)CC2)cc1 | 27 | -5 | 3 | -11 | -4 | 80* | 15 | 19
Nc1[nH]c2cc([N+](=O)[O-])ccc2c1-c1ccccn1 | . | -3 | -8 | 31* | -7 | 101* | 102* | 105*
O=C(/C=C/Nc1cccc(O)c1)c1ccccc1 | 39 | -9 | -7 | 4 | -4 | 7 | . | .
COc1ccc(C2CC(c3ccccc3)=NN2c2ccc(/C=N/NC(=O)c3ccncc3)cc2)cc1 (stereo unspecified) | 5 | -7 | 5 | -1 | 9 | 66* | 52* | 68*
O=C(Nc1cccnc1)c1ccc(COc2ccccc2Br)o1 | -6 | 2 | 0 | -41 | -5 | 2 | . | .
CC(C)c1ccc(Nc2nc(Cl)nc(NCc3ccco3)n2)cc1 | -1 | 5 | 9 | -1 | 12 | -4 | . | .
CCCCCCNC(=O)C(C#N)c1nc2ccccc2nc1N1CCCC1 (stereo unspecified) | 19 | 5 | -5 | 0 | 8 | 63* | 28* | 33*
Cc1nc2ccccc2nc1OCC(=O)Nc1ccccc1 | 10 | -8 | -1 | 0 | 2 | 96* | 4 | 5
COC(=O)c1ccc(CNC(=O)/C=C/[C@H]2O[C@@H](n3cc(C)c(=O)[nH]c3=O)C[C@@H]2O)cc1 | -1 | . | . | . | . | . | . | .
O=C1c2ccccc2S(=O)(=O)c2cc(N3CCN(C(=O)c4ccccc4)CC3)ccc21 | . | -3 | . | -2 | 6 | 35* | 61* | 70*
Cc1cc(=O)[nH]c(SCC(=O)Nc2c(C)n(C)n(-c3ccccc3)c2=O)c1C#N | -2 | . | -2 | 1 | 6 | . | . | .
CCN1C(=O)[C@@H]2Cc3c([nH]c4ccccc34)C(c3cc(OC)c(OC)c(OC)c3)N2C1=S (stereo partly specified) | . | 7 | -5 | -9 | -5 | 58* | 64* | 73*
CC(=O)c1ccc(NC(=O)C2CCCN(S(=O)(=O)c3ccc(-n4cnnn4)cc3)C2)cc1 (stereo unspecified) | -2 | -1 | 9 | 0 | -6 | 0 | . | .
CCN1CCN(c2cc(N3CCN(C(=O)c4ccco4)CC3)c3c4c(onc24)-c2ccccc2C3=O)CC1 | -18 | 5 | 13 | -4 | 12 | 40* | 43* | 12

Source: PubChem
